Screening data (PubChem BioAssay)
A selection: hits, their analogues and other compounds. The true share with any hit is near 3.9%.
Tb PFK inh: qHTS Assay to Find Inhibitors of T. brucei phosphofructokinase | ATP-dependent 6-phosphofructokinase (Trypanosoma brucei brucei), O15648 | T. brucei PFK, ADP-Glo luminescence | Potency, µM (titrated, usually from 57.5 µM), for inactives: top-dose activity, negative = inhibition, most hits filed as inhibitors | actives 0.17% (n = 330,000);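 note: 0% = uninhibited 1x PFK enzyme wells and -100% = no-enzyme wells; nearly all actives have a fitted effect of over 60% in size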
Target sequence (O15648 whole entry, looked up): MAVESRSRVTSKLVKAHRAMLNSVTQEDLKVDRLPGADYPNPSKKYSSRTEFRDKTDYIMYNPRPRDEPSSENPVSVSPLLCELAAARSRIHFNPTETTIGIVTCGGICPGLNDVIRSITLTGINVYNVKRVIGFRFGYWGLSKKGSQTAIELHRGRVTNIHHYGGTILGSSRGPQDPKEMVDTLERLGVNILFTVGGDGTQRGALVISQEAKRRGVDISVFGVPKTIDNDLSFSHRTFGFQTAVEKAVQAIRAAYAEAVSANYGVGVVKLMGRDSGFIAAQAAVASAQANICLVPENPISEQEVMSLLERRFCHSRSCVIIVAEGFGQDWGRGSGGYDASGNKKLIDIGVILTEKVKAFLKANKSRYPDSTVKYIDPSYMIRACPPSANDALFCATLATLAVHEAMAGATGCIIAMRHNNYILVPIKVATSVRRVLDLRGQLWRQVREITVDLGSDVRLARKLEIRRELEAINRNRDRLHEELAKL
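Activity is normalized to no-enzyme wells (full inhibition) and 1.25 nM enzyme wells (no inhibition). Reaction: 0.5 mM F6P, 0.1 mM ATP, 45 min RT, ADP-Glo luminescence; concentration-response curves fitted and classed by quality.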
BRCA1 expr act: qHTS Assay to Identify Small Molecule Activators of BRCA1 Expression; MCF7-BRCA1-FFLuc reporter, luminescence, 48 h; response scale: scaled: vehicle 0%, 10 µM genistein 100%; Potency, µM (titrated, usually from 46.1 µM), inactives show top-dose activation, actives largely listed as activators; actives 1.1% (n = 380,000); note: nearly all actives have a fitted effect of over 80% in size
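Luminescence from a BRCA1-driven firefly luciferase in MCF7 cells was the read-out, taken 15 min after substrate addition following 48 h compound exposure at 37 °C. Data were normalized to a 10 microM genistein control and DMSO vehicle.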
PLK1 PBD inh: qHTS for Inhibitors of PLK1-PDB (polo-like kinase 1 - polo-box domain): Primary Screen. actives 2.8% (n = 360,000). Plk1 PBD binding of FITC phosphopeptide, fluorescence polarization. AID 720504, 2013. Potency, µM, for the others: max response, negative = inhibition, usual class: inhibitors; note: series mostly up to about 57 µM; % is set by controls: 0 for no effect and ±100 for the full control effect; nearly all actives have a fitted effect of over 65% in size
VDR inhibitor: Inhibitors of the vitamin D receptor (VDR): qHTS; Potency, µM, inactives show max response, negative = inhibition, actives largely listed as inhibitors; actives 0.93% (n = 400,000); VDR-SRC2-3 peptide fluorescence polarization, 2 h; AID 504847, 2011; Vitamin D3 receptor (Homo sapiens), P11473; note: % is set by controls: 0 for no effect and ±100 for the full control effect
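Fluorescence polarization assay of small-molecule disruption of VDR binding to coregulator peptide SRC2-3. Compounds and controls pin-transferred, then read after 2 h incubation at ambient room temperature.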
The depositor's hits bear a star; ? = inconclusive; . = not tested or not shown. Calls come from the whole dose curve; as a rule, active = well fitted curve in the direction sought with a large enough effect; inconclusive = small, poorly fitted or top-dose-only effect, or another doubt; inactive = no such curve, though single readings can be large; an effect the other way counts as inactive or inconclusive. Potency is the fitted concentration of half-maximal effect.

SMILES	Tb PFK inh	BRCA1 expr act	PLK1 PBD inh	VDR inhibitor
Cc1ccc(CN(C)C(=O)COC(=O)CSc2ccc([N+](=O)[O-])cc2)cc1	-6.5%	0.5%	13.4µM*	?
CCOC(=O)CCc1ccc(NC(=O)/C=C/c2ccc([N+](=O)[O-])o2)cc1	.	-96.5%	-10.0%	-13.5%
O=C1Nc2ccccc2/C1=C/c1ccc([N+](=O)[O-])cc1	0.5%	8.0%	4.7%	-9.8%
C[C@H]1CN=C(N(C)C)N1CCCC1CCCCC1	-3.1%	4.0%	2.0%	-3.8%
COc1ccc(-c2nc3c(Cl)cc(C(F)(F)F)cn3c2Cc2ccc(C)cc2)cc1OC	.	-17.0%	-0.9%	.
Cc1cc(Oc2ccc(C#N)cc2)nc(NCc2ccccc2)n1	-1.4%	-30.6%	2.67µM*	-22.1%
CCC(=O)Nc1ccc(C2=Nn3c(nnc3C(C)C)SC2)cc1	1.1%	-0.2%	23.8µM*	-29.0%
O=C(Nc1ccccc1Cl)C1CC(=O)N(c2ccccc2)C1 (centres undefined)	-1.6%	17.4%	-14.0%	0.6%
CN1CCN(c2ncnc3ccc(-c4ccoc4)cc23)CC1	.	.	.	44.7µM*
CC(C)(C)c1ccc(CS(=O)(=O)CC(O)CN2CCCC2=O)cc1 (centres undefined)	0.6%	-13.7%	33.6µM*	-16.9%
CCOC(=O)c1c(C)[nH]c(C)c1S(=O)(=O)N(C)CC(=O)N1CCN(c2cccc(C)c2C)CC1	.	-7.3%	.	10.0%
O=S1(=O)CC(N2CC=CC2)CN1Cc1ccccc1 (centres undefined)	.	8.5%	-10.7%	.
CC(C)(C)NC(=O)Nc1ccc(Cn2cc(C(F)(F)F)ccc2=O)cc1	-0.3%	38.9%	23.8µM*	-29.0%
Cc1cc(NC(=O)CCC(=O)N(c2cccc(F)c2)C(C(=O)NC2CCCC2)c2ccccc2)no1 (centres undefined)	-0.4%	-34.1%	-13.5%	-3.8%
COc1cccc(C(=O)Nc2nc3nc(C)c(Cc4ccccc4)c(=O)n3[nH]2)c1	.	.	.	11.3%
CC(C(=O)OCC(=O)N(C)C1(C#N)CCCCC1)N1C(=O)c2ccccc2C1=O (centres undefined)	-5.9%	6.6%	-5.1%	-1.8%
COc1cc(OC)cc(C(=O)Nc2cc(-c3nc4cc(Cl)ccc4o3)ccc2Cl)c1	.	-30.4%	.	1.3%
Cn1cc(/C=C2/SC(=O)N(c3ccccc3)C2=O)c2ccccc21	1.0%	36.9%	-7.3%	-11.7%
O=C(CCc1nnc(-c2ccc(-c3ccccc3)cc2)o1)N1CCCCC1	-1.2%	-4.4%	3.7%	21.3%
Nc1n[nH]c(N)c1N=Nc1ccc(Cl)cc1	3.8%	43.2%	-4.5%	18.1%
Cc1ccnc(NC(c2ccsc2)c2ccc3ccc(C)nc3c2O)c1 (centres undefined)	-0.8%	-29.4%	2.99µM*	39.8µM*
O=C(O/C(=C/c1ccccc1)C(F)(F)F)c1ccccc1	.	-1.9%	-4.1%	-1.4%
CCc1cc2ccc(C)cc2nc1SCC(=O)N1CCN(C(=O)c2ccco2)CC1	-7.2%	-47.5%	23.8µM*	79.4µM*
O=[N+]([O-])c1cccc(NC(=S)N2CCCC2)c1	-2.2%	4.3%	1.1%	-5.1%
Cc1ccc(NC2=C(Cl)C(=O)OC2OC(=O)c2ccco2)cc1C (centres undefined)	-0.3%	-4.1%	-11.2%	-0.3%
SMILES	Tb PFK inh	BRCA1 expr act	PLK1 PBD inh	VDR inhibitor
CC(Sc1nc2ccccc2s1)C(=O)N(C)Cc1ccccc1 (centres undefined)	2.5%	-14.8%	?	?
O=C(Nc1ncc(Cc2ccccc2Cl)s1)C1CCCO1 (centres undefined)	-4.0%	4.47µM*	-7.9%	1.8%
COc1ccc(NC(=O)c2cc3c(C)nn(-c4ccccc4)c3s2)c(OC)c1	.	5.9%	.	-1.2%
COc1cc(/C=C/C(=O)OCC(=O)c2ccc[nH]2)ccc1O	.	-2.4%	-12.1%	.
O=C(NCc1ccc(Cl)cc1)c1n[nH]c([N+](=O)[O-])c1Cl	-22.4%	?	18.9µM*	?
O=[N+]([O-])c1ccc(O)c(C2=NNC(c3ccccc3F)C2)c1 (centres undefined)	1.9%	-26.5%	?	79.4µM*
Cc1cc(NC(=O)CSc2nnnn2Cc2ccccc2)no1	-1.1%	14.1%	21.2µM*	-13.0%
